Only some compounds are listed: those with a hit (about 28% of all), similar ones and a draw of the others.
Pyk2 oligo antag = antagonists of Pyk2 self-association, primary screen, Q293 cells, FERM NanoBiT luminescence, HTS; Protein-tyrosine kinase 2-beta (Homo sapiens), Q14289; hits give low values; z-score (the deposit names both 25 µM and 10 µM); 99,000 compounds, 0.83% hits;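 active means Z-score of -3 or lower, scaled per plate to the spread of control and sample wells; inactive means z-score above -3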;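 further: negative z-score means lost luminescence so less FERM oligomerization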
CYP2C9 activ = human CYP2C9 activators, primary screen, biochemical, luminescence; AID 1024, 2008; activation factor at 5 µM; recombinant CYP2C9, luciferin-H conversion; hits give high values; factor 1 = untreated enzyme, 0 = blocked; 96,000 compounds, 1.4% hits; Cytochrome P450 2C9 (Homo sapiens), P11712;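 active means activation factor of 2 or more for CYP2C9 at a 5 µM dose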;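 further: 0 = sulfaphenazole-blocked wells and 1 = vehicle-only wells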
CYP2C19 inhib = blockers of cytochrome P450 2C19 activity – biochemical, luminescence, ADME assay, primary screen; 96,000 compounds, 21% hits; P33261; CYP2C19 Supersomes, luciferin-H EGE luminescence, 30 min; inhibition, % at 5 µM;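 active means CYP2C19 inhibition above a set limit at 5 µM in the primary screen, cut at about 50% in these data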;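 further: plate controls were negative control wells for no effect and 2.5 mM tranylcypromine positive control for full effect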
Target sequence (P33261 whole entry, looked up): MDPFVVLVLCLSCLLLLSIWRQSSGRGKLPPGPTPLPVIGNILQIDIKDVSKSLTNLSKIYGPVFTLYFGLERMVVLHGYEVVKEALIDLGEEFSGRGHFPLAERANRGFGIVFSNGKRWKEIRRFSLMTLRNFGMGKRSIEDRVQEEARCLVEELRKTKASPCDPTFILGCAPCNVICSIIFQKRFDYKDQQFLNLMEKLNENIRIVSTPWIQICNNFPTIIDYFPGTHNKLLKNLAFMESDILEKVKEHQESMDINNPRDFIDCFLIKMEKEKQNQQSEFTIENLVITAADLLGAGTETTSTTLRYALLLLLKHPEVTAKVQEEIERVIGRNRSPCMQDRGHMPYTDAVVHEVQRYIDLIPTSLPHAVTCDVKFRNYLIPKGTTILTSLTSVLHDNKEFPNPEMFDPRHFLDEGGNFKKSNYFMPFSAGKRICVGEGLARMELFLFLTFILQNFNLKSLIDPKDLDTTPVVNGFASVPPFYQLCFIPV
CYP2C19 activ = human CYP2C19 activators, primary screen, biochemical, luminescence; Cytochrome P450 2C19 (Homo sapiens), P33261; recombinant CYP2C19, luciferin-H EGE luminescence; hits give high values; 0 = fully inhibited enzyme, 1 = untreated enzyme; activation factor at 5 µM; 96,000 tested, under 10 active;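 active means activation factor of at least 2 at 5 µM in the primary screen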;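 further: 0 = wells with 2.5 mM tranylcypromine and 1 = vehicle-only wells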
CYP2C9 inh = blockers of cytochrome P450 2C9 activity – biochemical, luminescence, ADME assay, primary screen; P11712; CYP2C9 Supersomes, luciferin-H conversion; inhibition, % at 5 µM; 96,000 compounds, 20% hits;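 active means blocking of liver enzyme CYP2C9 beyond about 50% at 5 µM, limit read from the data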
An asterisk follows results filed as active; · = no result shown.

SMILES	Pyk2 oligo antag	CYP2C9 activ	CYP2C19 inhib	CYP2C19 activ	CYP2C9 inh
CN(C)C(=O)c1ccccc1Sc1ccc(Cl)cc1Cl	-0.5	0.4	95*	0.1	58*
CCCCC(CC)CNC(=O)c1ccc2c(c1)OCO2 (stereo not drawn)	-1.1	0.5	27	0.7	48
COC(=O)c1ccccc1NC(=O)Cn1cnc2cc(C)c(C)cc21	1.3	0.8	42	0.6	16
CC(=O)Nc1ccc(S(=O)(=O)N2CCCN(S(=O)(=O)c3ccc(NC(C)=O)cc3)CC2)cc1	0.92	0.4	30	0.7	61*
CCOc1cc(/C=C2\N=C(C)OC2=O)cc(Br)c1OCC(=O)OC	0.17	1.2	-10	1.1	-17
NC(=O)COC(=O)C(Cc1ccccc1)NS(=O)(=O)c1ccccc1F (stereo not drawn)	0.33	0.8	58*	0.4	19
CC(=O)c1cccc(NC(=O)C2CCCN(S(=O)(=O)c3ccc(F)cc3)C2)c1 (stereo not drawn)	-0.17	0.2	87*	0.1	76*
COc1ccc(F)cc1S(=O)(=O)NC1CCCC1	0.17	0.7	80*	0.2	32
O=C(NCc1ccco1)c1ccc(CN2CCOCC2)cc1	0.45	1.1	-9	1.1	-10
O=C(c1ccco1)N1CCN(C(=O)C(Sc2ccccc2)c2ccccc2)CC1 (stereo not drawn)	-0.27	0.2	78*	0.2	83*
CN(C)S(=O)(=O)c1ccc(C(=O)Nc2ccc(CCC(=O)N3CCCC3)cc2)cc1	0.22	0.4	16	0.8	59*
Cc1c(C(=O)Nc2ccc(F)cc2)oc2ccc(S(=O)(=O)N3CC(C)CC(C)C3)cc12 (stereo not drawn)	-0.5	0.4	-4	1	58*
CCc1c(C(=O)N2CCN(c3ccccc3F)CC2)[nH]c(C)c1C(C)=O	0.58	0.8	43	0.6	21
COc1ccc(S(=O)(=O)N(CC(=O)Nc2cccnc2)c2ccccc2OC)cc1	-0.21	0.1	54*	0.5	94*
CCOC(=O)COc1ccc(Br)cc1C1NC(=O)NC(C)=C1C(=O)NCc1ccccc1 (stereo not drawn)	-0.15	0.2	0	1	83*
N#Cc1c(C(F)(F)F)cc(-c2cccs2)nc1SCc1cccnc1	-2.2	0.2	57*	0.4	75*
CC1=CC(C)(C)N(S(=O)(=O)c2ccc(F)cc2)c2ccccc21	-0.5	0.5	58*	0.4	46
Cc1cc(C)n(-c2nc3ccccc3nc2N2CCCC2)n1	0.94	0.8	40	0.6	18
CCOC(=O)CSc1nnc(-c2ccccc2OC)o1	0.5	2*	36	0.6	-95
COc1ccc(NC(=O)CSc2nc3ccccc3cc2Cc2ccccc2)cc1	-1.5	0.7	85*	0.1	33
N#Cc1ccccc1Sc1ccccc1N	-0.08	0.4	57*	0.4	59*
O=C(CN1CCC(n2nnc3cc(F)ccc32)CC1)NC1CC1	-0.32	1	9	0.9	5
Cc1cc(C)cc(-n2nnnc2SCC(=O)Nc2nc(-c3ccc(Cl)cc3)cs2)c1	0.56	1.6	4	1	-59
CCCNC(=O)CCC(=O)Nc1ncc(-c2ccc(C)cc2)n1C	-1.9	0.8	13	0.9	19
O=C(NCc1ccc2c(c1)OCO2)c1cc2ccccc2oc1=O	-0.42	·	·	·	·
SMILES	Pyk2 oligo antag	CYP2C9 activ	CYP2C19 inhib	CYP2C19 activ	CYP2C9 inh
CCOCCCNC(=O)C(C)NS(=O)(=O)c1ccc(C)cc1 (stereo not drawn)	0.33	1	2	1	-4
Cc1n[nH]c(C)c1-c1nc2ccccc2[nH]1	0.89	·	·	·	·
C=CCOc1c(Br)cc(C2NC(=O)NC(C)=C2C(C)=O)cc1OCC (stereo not drawn)	-2	0.6	13	0.9	43
CCc1cccc(NC(=O)C2CCN(S(=O)(=O)c3cccs3)CC2)c1	-0.19	1	31	0.7	-4
Cc1ccc(S(=O)(=O)CC(=O)N(C)C)cc1	1.5	·	·	·	·
CC1(C)NC(=O)N(CC(=O)O)C1=O	-0.07	1.1	7	0.9	-10
N#CC1=C(N)N(c2ccccc2)C(c2ccco2)C1(C#N)C#N (stereo not drawn)	-1.2	0.5	31	0.7	54*
COc1ccc(C2C(C#N)=C(N)Oc3n[nH]c(C)c32)cc1Cn1nnc2ccccc21 (stereo not drawn)	0.4	0.3	46	0.5	68*
COCCn1nnnc1C(c1cccs1)N1CCN(c2nc3ccccc3s2)CC1 (stereo not drawn)	-3.4*	0.1	82*	0.2	89*
COc1ccc(O)c(C(=O)CC(=O)c2ccccc2)c1	·	0.7	40	0.6	27
CN(C)/C=N/c1ncc(C(=O)c2ccccc2)s1	0.33	1.2	13	0.9	-16
COCCn1c(=O)[nH]c2cc(C(=O)NC(C)C)ccc2c1=O	-0.61	1	-6	1.1	0
CC(C)O/C(=N\S(=O)(=O)c1ccc(Cl)cc1)c1ccccc1	0.52	0	95*	0	95*
CC(C)CC(=O)N1CCN(c2ccc([N+](=O)[O-])c(NCc3ccccc3)c2)CC1	-2.7	·	·	·	·
Clc1ccc2c(c1)c1ccccc1n2CN1CCOCC1	-0.18	0.5	72*	0.3	49
Cc1cc(Cl)ccc1OCC(=O)NCc1ccncc1	1.1	0.2	95*	0	82*
NS(=O)(=O)c1ccc(CNC(=O)CC23CC4CC(CC(C4)C2)C3)cc1	-0.76	0.9	-9	1.1	9
O=C(O)COc1ccc2c(c1)OCCO2	1.3	1.1	-7	1.1	-10
COc1cccc(C(=O)CSc2nc3cccnc3n2C)c1	0.44	·	·	·	·
Cc1ccc(C(=O)CSc2ncn[nH]2)cc1	0.11	0.5	49	0.5	53*
COc1ccc(CNC(=O)COC(=O)c2cccnc2Nc2cccc(C(F)(F)F)c2)cc1	1.5	0.5	-30	1.3	49
CCOC(=O)c1cnc(-c2ccccc2)nc1N	-0.16	0.4	85*	0.1	64*
CCN1CCN(C(=O)c2ccc(Cl)c(S(=O)(=O)N3CCOCC3)c2)CC1	-0.88	0.7	10	0.9	28
NC(=O)c1cccc2c1C(=O)N(C1CCCCC1)C2	·	1	-5	1	0
